In PubChem BioAssay (NCATS):
Inconclusive results are not listed. Activity calls are given as the source filed them. The call rests on the fitted dose curve; in most records, active means well fitted curve in the direction sought with a large enough effect; inconclusive means small, poorly fitted or top-dose-only effect, or another doubt; inactive means no such curve, though single readings can be large; an effect the other way counts as inactive or inconclusive. Numbered stars: 1 amine (or outer) side, 2 acyl side, 3 side chain; on linkers, the order of the positions; unused ones are H or OH. Bridge positions count the residues as written; N and C are the ends. Square brackets hold non-standard residues; d marks the D form. Peptide text beside a SMILES is read from it. I, II: the chains in the order shown. Actinocin(9to1) = Cc1c2oc3c(C)ccc(C(=O)[*:1])c3nc-2c(C(=O)[*:2])c(N)c1=O; NMeV = CN[C@H](C(=O)O)C(C)C; Sar = CNCC(=O)O

Assays:
[1] = qHTS assay for measurement of the activity of small molecule inhibitors on Zika virus induced Caspase-3 activity in human iPSC derived neural progenitor cells (hNPCs) (AID 1224857); further: % of control where 0% means no effect; nearly all actives have a fitted effect of over 65% in size
In short: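 Values are percent inhibition of virus-induced caspase-3/7 signal, scaled between uninfected cells and ZIKV-infected cells. Infection used 2 FFU/cell for 6 h after 1 h compound exposure.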

[2] = qHTS assay for measurement of the activity of small molecule inhibitors on Zika virus induced Caspase-3 activity in human astrocytoma cells (AID 1224859);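 further: plate controls were ZIKV-infected untreated cells for no effect and uninfected cells for full effect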
In short: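 Compound added 1 h pre-infection; ZIKV 2 FFU/cell on SNB-19 cells, 6 h, 37 C/5% CO2. Caspase-Glo 3/7 luminescence; values as % inhibition of ZIKV-induced caspase activity.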

[3] = qHTS assay to identify small molecule inhibitors of chordoma cells - UCH-2 (AID 1259356); further: series mostly up to about 46 µM; on the % scale 0 is the no-effect control and ±100 the full control effect
[4] = P-glycoprotein substrates identified in KB-8-5-11 adenocarcinoma cell line, qHTS therapeutic library screen (AID 1346987); further: series mostly up to about 44 µM; on the % scale 0 is the no-effect control and ±100 the full control effect; nearly all actives have a fitted effect of over 65% in size
In short: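 Luminescence from CellTiter-Glo, read 5 min after addition, quantified survival of KB-8-5-11 (P-gp-overexpressing) cells exposed to compounds for 72 h. AC50 was derived from concentration-response curves.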

[5] = NS1 protein of Zika virus - qHTS assay to identify small molecule inhibitors in human HEK 293 cells (AID 1347053);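 further: series mostly up to about 46 µM; plate controls were infected untreated cells for no effect and uninfected cells for full effect; nearly all actives have a fitted effect of over 55% in size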
In short: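 TR-FRET signal from two anti-ZIKV NS1 antibodies quantified NS1 in HEK 293 cells 24 h after MR766 infection at MOI = 0.5; compounds were added 1 h before virus. Uninfected cells and infected cells defined the NS1 normalization range.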

O=C1c2ccccc2C(=O)C1c1ccccc1
inactive: outcome [1] | outcome [2] | Potency [3] | Potency [4] | Potency [5]

COc1ccc(C2C(=O)c3ccccc3C2=O)cc1
inactive: outcome [1] | outcome [2] | Potency [3] | Potency [4] | Potency [5]

CN1[C@@H]2CC[C@H]1CC(OC(=O)c1c[nH]c3ccccc13)C2 (some centres not stated)
inactive: outcome [1] | outcome [2] | Potency [3] | Potency [4] | Potency [5]

NC(=O)C(=O)N/N=C/c1ccc([N+](=O)[O-])o1
inactive: outcome [1] | outcome [2] | Potency [3] | Potency [5]

N[C@H](Cc1c[nH]c2ccccc12)C(=O)O
inactive: outcome [1] | outcome [2] | Potency [3] | Potency [5]

Cc1cc(=O)n(-c2ccccc2)n1C
inactive: outcome [1] | outcome [2] | Potency [3] | Potency [4] | Potency [5]

CC(=O)OCC(=O)[C@@]1(OC(C)=O)[C@@H](C)C[C@H]2[C@@H]3C[C@H](F)C4=CC(=O)C=C[C@]4(C)[C@@]3(F)[C@@H](O)C[C@@]21C
inactive: outcome [1] | outcome [2] | Potency [3] | Potency [5]

CCN(CCCCOC(=O)c1ccc(OC)c(OC)c1)C(C)Cc1ccc(OC)cc1 (configuration not stated)
inactive: outcome [1] | outcome [2] | Potency [3] | Potency [5]

Cc1ccc(C(=O)C(C)CN2CCCCC2)cc1 (configuration not stated)
inactive: outcome [1] | outcome [2] | Potency [3] | Potency [4] | Potency [5]

OCc1ccccc1O
inactive: outcome [1] | outcome [2] | Potency [3] | Potency [4] | Potency [5]

CN1CCN(C(c2ccccc2)c2ccccc2)CC1
inactive: outcome [1] | outcome [2] | Potency [3] | Potency [4] | Potency [5]

O=C1OCCN1/N=C/c1ccc([N+](=O)[O-])o1
inactive: outcome [1] | outcome [2] | Potency [3] | Potency [4] | Potency [5]

CC(C)=CCC1C(=O)N(c2ccccc2)N(c2ccccc2)C1=O
inactive: outcome [1] | outcome [2] | Potency [3] | Potency [5]

CC(O)(P(=O)(O)O)P(=O)(O)O
inactive: outcome [1] | outcome [2] | Potency [3] | Potency [4] | Potency [5]

CC(O)C(=O)O (configuration not stated)
inactive: outcome [1] | outcome [2] | Potency [3] | Potency [4] | Potency [5]

CC(=O)OCC(=O)[C@@]12OC(C)(C)O[C@@H]1C[C@H]1[C@@H]3C[C@H](F)C4=CC(=O)C=C[C@]4(C)[C@@]3(F)[C@@H](O)C[C@@]12C
inactive: outcome [1] | outcome [2] | Potency [3] | Potency [5]

NC[C@H]1O[C@H](O[C@H]2[C@H](O[C@@H]3O[C@H](CO)[C@@H](O)[C@H]3O)C(O)[C@H](N)C[C@@H]2N)[C@H](N)[C@@H](O)[C@@H]1O (some centres not stated)
inactive: activity change, negative = inhibition [1] 16.5% [at 9.06 µM] | activity change, negative = inhibition [2] 3.88% [at 9.06 µM] | Potency [3] | Potency [4] | activity change, negative = inhibition [5] -23.8% [at 9.2 µM]

CCn1cc(C(=O)O)c(=O)c2cnc(N3CCCC3)nc21
inactive: activity change, negative = inhibition [1] -4.24% [at 9.06 µM] | activity change, negative = inhibition [2] 4.3% [at 9.06 µM] | Potency [3] | Potency [4] | activity change, negative = inhibition [5] -25.1% [at 9.2 µM]

C=C(CC)C(=O)c1ccc(OCC(=O)O)c(Cl)c1Cl
inactive: outcome [1] | outcome [2] | Potency [3] | Potency [4] | Potency [5]

NC(CS)C(=O)O (configuration not stated)
inactive: outcome [1] | outcome [2] | Potency [3] | Potency [4] | Potency [5]

Cc1c2oc3c(C)ccc(C(=O)N[C@@H]4C(=O)N[C@H](C(C)C)C(=O)N5CCC[C@H]5C(=O)N(C)CC(=O)N(C)[C@@H](C(C)C)C(=O)O[C@@H]4C)c3nc-2c(C(=O)N[C@@H]2C(=O)N[C@H](C(C)C)C(=O)N3CCC[C@H]3C(=O)N(C)CC(=O)N(C)[C@@H](C(C)C)C(=O)O[C@@H]2C)c(N)c1=O (I: T[dV]P[Sar][NMeV] / II: T[dV]P[Sar][NMeV]; ester I:1-I:C, II:1-II:C; linker I:N-II:N via Actinocin(9to1))
inactive: outcome [1] | outcome [2] | Potency [3] | Potency [5]

CCCCCCCCCCCCCCCCCC(=O)OCC(O)CO (configuration not stated)
inactive: outcome [1] | outcome [2] | Potency [3] | Potency [4] | Potency [5]

C[C@]12C=CC(=O)C=C1[C@@H](F)C[C@@H]1[C@@H]2[C@@H](O)C[C@@]2(C)[C@H]1CC[C@]2(O)C(=O)CO
inactive: outcome [1] | outcome [2] | Potency [3] | Potency [4] | Potency [5]

CC1(C)O[C@@H]2C[C@H]3[C@@H]4C[C@H](F)C5=CC(=O)C=C[C@]5(C)[C@H]4[C@@H](O)C[C@]3(C)[C@]2(C(=O)CO)O1
inactive: outcome [1] | outcome [2] | Potency [3] | Potency [4] | Potency [5]

COc1c2occc2c(OC)c2c(=O)cc(C)oc12
inactive: outcome [1] | outcome [2] | Potency [3] | Potency [4] | Potency [5]

CCOc1ccc(Cc2nccc3cc(OCC)c(OCC)cc23)cc1OCC
inactive: outcome [1] | outcome [2] | Potency [3] | Potency [5]

CCCCC(=O)O[C@]1(C(=O)CO)CC[C@H]2[C@@H]3CCC4=CC(=O)CC[C@]4(C)[C@H]3[C@@H](O)C[C@@]21C
inactive: outcome [1] | outcome [2] | Potency [3] | Potency [4] | Potency [5]
